Measured values: the supplement of paper PMC9262897, “Low-cost anti-mycobacterial drug discovery using engineered E. coli” (Nature Communications, 2022)
Structures can show the parent of a compound that is named as a salt. ± gives the standard deviation of the averaged measurements.

What was measured:
Test in all cases: growth (OD600 after 10 h); higher = more growth (less inhibition)
[1] = system: E. coli TESEC Alr+ wild-type control; conditions: compound 0.1 mM; raw OD600 reference: median of DMSO wells 0.241, cell-free background 0.041
Protocol: (§1)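 TESEC Mtb Alr E. coli, or the Alr+ wild-type control, in 384-well plates with Prestwick library compounds at 0.1 mM and 1% DMSO, across arabinose induction levels of 1E3 to 1E7 nM. Growth is read as OD600 after 10 h at 37 °C in triplicate biological replicates.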

E. coli TESEC Mtb Alr [2] = conditions: compound 0.1 mM
Protocol: as §1

E. coli TESEC Mtb Asd = conditions: compound 0.1 mM
Protocol: (§2)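 TESEC E. coli strains in which the native enzyme is deleted and replaced by arabinose-inducible Mtb Asd, DapB, CysH or TrpD, each grown in its selective medium. Strains were screened against the Prestwick library at 0.1 mM and 1% DMSO in 384-well format at low and high arabinose induction. Growth is read as OD600 after 10 h in triplicate.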

E. coli TESEC Mtb DapB = conditions: compound 0.1 mM
Protocol: as §2

[3] = system: E. coli TESEC Alr+ wild-type control; conditions: compound 0.1 mM; raw OD600 reference: median of DMSO wells 0.49, cell-free background 0.052
Protocol: (§3)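 TESEC Mtb Alr E. coli (ΔaraC ΔtolC ΔentC Δalr ΔdadX, arabinose-inducible Mtb Alr) or the Alr+ wild-type control strain, grown in defined M9-fructose medium without D-alanine in 96-well plates with Prestwick library compounds at 0.1 mM and 1% DMSO. Low Alr induction is 0.1 µM arabinose and high induction is 10 mM arabinose.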

E. coli TESEC Mtb Alr [4] = conditions: compound 0.1 mM; remark: listed apart in the source
Protocol: as §3

[5] = arabinose 1000 nM, raw OD600 reference: median of DMSO wells 0.294, cell-free background 0.041
[6] = arabinose 10000 nM, raw OD600 reference: median of DMSO wells 0.264, cell-free background 0.041
[7] = arabinose 100000 nM, raw OD600 reference: median of DMSO wells 0.201, cell-free background 0.041
[8] = arabinose 1000000 nM, raw OD600 reference: median of DMSO wells 0.193, cell-free background 0.041
[9] = arabinose 10000000 nM, raw OD600 reference: median of DMSO wells 0.146, cell-free background 0.041
[10] = arabinose induction (level): High, raw OD600 reference: median of DMSO wells 0.331, cell-free background 0.041
[11] = arabinose induction (level): Low, raw OD600 reference: median of DMSO wells 0.417, cell-free background 0.041
[12] = arabinose induction (level): High, raw OD600 reference: median of DMSO wells […], cell-free background 0.041
[13] = arabinose induction (level): Low, raw OD600 reference: median of DMSO wells 0.227, cell-free background 0.041
[14] = arabinose 100 nM, raw OD600 reference: median of DMSO wells 0.413, cell-free background 0.052
[15] = arabinose 10000000 nM, raw OD600 reference: median of DMSO wells […], cell-free background 0.052

| Compound | growth [1] | growth (E. coli TESEC Mtb Alr [2]; [5]) | growth (E. coli TESEC Mtb Alr [2]; [6]) | growth (E. coli TESEC Mtb Alr [2]; [7]) | growth (E. coli TESEC Mtb Alr [2]; [8]) | growth (E. coli TESEC Mtb Alr [2]; [9]) | growth (E. coli TESEC Mtb Asd; [10]) | growth (E. coli TESEC Mtb Asd; [11]) | growth (E. coli TESEC Mtb DapB; [12]) | growth (E. coli TESEC Mtb DapB; [13]) | growth [3] | growth (E. coli TESEC Mtb Alr [4]; [14]) | growth (E. coli TESEC Mtb Alr [4]; [15]) |
| --- | --- | --- | --- | --- | --- | --- | --- | --- | --- | --- | --- | --- | --- |
| C[CH2][Hg][S]c1ccccc1C(=O)[O-].[Na+] [Thimerosal] | 0.0433 ± 0.0046 | 0.162 ± 0.018 | 0.117 ± 0.01 | 0.0992 ± 0.0084 | 0.04637 ± 0.00025 | 0.0615 ± 0.0003 | 0.0491 ± 0.0015 | 0.0488 ± 0.0015 | 0.207 ± 0.019 | 0.214 ± 0.014 | 0.216 ± 0.1 | 0.355 ± 0.036 | 0.0589 ± 0.0027 |
| CNCC(O)c1ccc(O)cc1 (racemic) [(+,-)-Synephrine] | 0.239 ± 0.0073 | 0.2963 ± 0.00035 | 0.267 ± 0.01 | 0.175 ± 0.012 | 0.198 ± 0.012 | 0.141 ± 0.0004 | 0.222 ± 0.018 | 0.322 ± 0.076 | 0.227 ± 0.021 | 0.232 ± 0.042 | 0.58 ± 0.057 | 0.4195 ± 0.0029 | 0.325 ± 0.027 |
| C[C@]12CC[C@H]3[C@@H](CCC4=CC(=O)CC[C@@H]43)[C@@H]1CC[C@@H]2O [Nandrolone] | 0.154 ± 0.0082 | 0.201 ± 0.014 | 0.226 ± 0.012 | 0.118 ± 0.0031 | 0.0814 ± 0.0003 | 0.115 ± 0.0021 | 0.106 ± 0.0027 | 0.267 ± 0.1 | 0.1471 ± 0.0014 | 0.159 ± 0.0037 |  | 0.408 ± 0.0099 | 0.211 ± 0.0078 |
| O=C1CC[C@@]2(O)[C@H]3Cc4ccc(O)c5c4[C@@]2(CCN3CC2CC2)[C@H]1O5 [Naltrexone hydrochloride dihydrate] | 0.242 ± 0.0065 | 0.279 ± 0.022 | 0.2685 ± 0.0019 | 0.173 ± 0.023 | 0.175 ± 0.0025 | 0.139 ± 0.0097 | 0.224 ± 0.013 | 0.443 ± 0.05 | 0.193 ± 0.0052 | 0.219 ± 0.048 |  | 0.4315 ± 0.0022 | 0.335 ± 0.0091 |
| CN(C)[C@@H]1C(=O)C(C(N)=O)=C(O)[C@@]2(O)C(=O)C3=C(O)c4c(O)ccc(Cl)c4[C@@](C)(O)[C@H]3C[C@@H]12 [Chlortetracycline hydrochloride] | 0.03933 ± 0.00031 | 0.0417 ± 0.0029 | 0.04 ± 0.00072 | 0.0444 ± 0.0038 | 0.0402 ± 0.0018 | 0.0405 ± 0.0011 | 0.0499 ± 0.0023 | 0.0479 ± 0.00061 | 0.0465 ± 0.0014 | 0.0507 ± 0.0031 |  | 0.0524 ± 0.00066 | 0.0506 ± 0.00035 |
| C=C(C)[C@@H]1[C@H]2OC(=O)[C@@H]1[C@]1(O)C[C@H]3O[C@]34C(=O)O[C@H]2[C@]14C [Picrotoxinin] | 0.253 ± 0.0051 | 0.314 ± 0.023 | 0.2631 ± 0.002 | 0.215 ± 0.023 | 0.186 ± 0.0029 | 0.138 ± 0.0029 | 0.343 ± 0.016 | 0.461 ± 0.003 | 0.197 ± 0.0075 | 0.216 ± 0.0066 |  | 0.401 ± 0.011 | 0.351 ± 0.0093 |
| O=C(NCNC(=O)NC1C(=O)NC(=O)N1CO)NC1C(=O)NC(=O)N1CO (stereo not drawn) [Imidurea] | 0.231 ± 0.0035 | 0.2874 ± 0.0013 | 0.289 ± 0.0059 | 0.193 ± 0.036 | 0.231 ± 0.022 | 0.135 ± 0.0032 | 0.336 ± 0.057 | 0.358 ± 0.074 | 0.207 ± 0.024 | 0.215 ± 0.032 | 0.545 ± 0.022 | 0.44 ± 0.021 | 0.345 ± 0.012 |
| NC(=O)C[S+]([O-])C(c1ccccc1)c1ccccc1 (stereo not drawn) [Modafinil] | 0.246 ± 0.0057 | 0.295 ± 0.0039 | 0.255 ± 0.015 | 0.246 ± 0.021 | 0.192 ± 0.0097 | 0.148 ± 0.0039 | 0.348 ± 0.097 | 0.434 ± 0.039 | 0.191 ± 0.013 | 0.199 ± 0.017 |  | 0.406 ± 0.0054 | 0.346 ± 0.021 |
| S=C(NC1CCCCC1)N1CCC(c2cnc[nH]2)CC1 [Thioperamide maleate] | 0.218 ± 0.0074 | 0.286 ± 0.015 | 0.257 ± 0.013 | 0.17 ± 0.016 | 0.15 ± 0.0049 | 0.131 ± 0.0035 | 0.273 ± 0.013 | 0.495 ± 0.039 | 0.201 ± 0.015 | 0.21 ± 0.008 | 0.561 ± 0.066 | 0.402 ± 0.016 | 0.299 ± 0.029 |
| Cc1cccc(C)c1NC1=NCCCS1 [Xylazine] | 0.236 ± 0.0094 | 0.284 ± 0.0052 | 0.247 ± 0.0072 | 0.208 ± 0.029 | 0.169 ± 0.0055 | 0.137 ± 0.006 | 0.298 ± 0.051 | 0.34 ± 0.11 | 0.209 ± 0.016 | 0.226 ± 0.022 |  | 0.424 ± 0.0078 | 0.352 ± 0.023 |
| CC1C=CC=CCCC=CC=CC=CC=CC(OC2OC(C)C(O)C(N)C2O)CC2OC(O)(CC(O)C(O)CCC(O)CC(O)CC(O)CC(=O)OC(C)C(C)C1O)CC(O)C2C(=O)O (stereo not drawn) [Nystatine] | 0.297 ± 0.0097 | 0.307 ± 0.025 | 0.2338 ± 0.0013 | 0.345 ± 0.014 | 0.1538 ± 0.0011 | 0.188 ± 0.0066 | 0.23 ± 0.021 | 0.256 ± 0.023 | 0.295 ± 0.013 | 0.269 ± 0.051 | 0.471 ± 0.021 | 0.431 ± 0.0073 | 0.345 ± 0.016 |
| CC(O)(CS(=O)(=O)c1ccc(F)cc1)C(=O)Nc1ccc(C#N)c(C(F)(F)F)c1 (stereo not drawn) [Bicalutamide] | 0.154 ± 0.0054 | 0.2 ± 0.0073 | 0.306 ± 0.018 | 0.1769 ± 0.0014 | 0.108 ± 0.0031 | 0.15 ± 0.0023 | 0.216 ± 0.027 | 0.253 ± 0.017 | 0.196 ± 0.015 | 0.236 ± 0.021 | 0.3777 ± 0.0027 | 0.397 ± 0.018 | 0.232 ± 0.054 |
| C[C@@H]1CC[C@H]2[C@@H](C)C(=O)O[C@@H]3O[C@@]4(C)CC[C@@H]1[C@]32OO4 [Artemisinin] | 0.125 ± 0.01 | 0.121 ± 0.0046 | 0.194 ± 0.0057 | 0.142 ± 0.013 | 0.109 ± 0.0053 | 0.135 ± 0.0031 | 0.219 ± 0.025 | 0.216 ± 0.042 | 0.179 ± 0.012 | 0.191 ± 0.0069 |  | 0.348 ± 0.0058 | 0.135 ± 0.025 |
| CCC1(C)CC(=O)NC(=O)C1 [Bemegride] | 0.237 ± 0.0029 | 0.299 ± 0.023 | 0.253 ± 0.00095 | 0.227 ± 0.039 | 0.191 ± 0.0055 | 0.135 ± 0.0098 | 0.318 ± 0.043 | 0.46 ± 0.0049 | 0.2 ± 0.0046 | 0.23 ± 0.013 |  | 0.4 ± 0.019 | 0.363 ± 0.02 |
| C[N+]12CCC(CC1)C(OC(=O)C(O)(c1ccccc1)c1ccccc1)C2 (stereo not drawn) [Clidinium bromide] | 0.239 ± 0.0044 | 0.326 ± 0.011 | 0.273 ± 0.0033 | 0.175 ± 0.03 | 0.187 ± 0.01 | 0.132 ± 0.0086 | 0.288 ± 0.035 | 0.453 ± 0.034 | 0.169 ± 0.01 | 0.201 ± 0.0094 |  | 0.406 ± 0.015 | 0.353 ± 0.019 |
| CC(N)C(O)c1ccccc1 (stereo not drawn) [Phenylpropanolamine hydrochloride] | 0.26 ± 0.0031 | 0.298 ± 0.0047 | 0.254 ± 0.0066 | 0.229 ± 0.045 | 0.19 ± 0.011 | 0.148 ± 0.0054 | 0.399 ± 0.022 | 0.433 ± 0.067 | 0.189 ± 0.009 | 0.226 ± 0.025 |  | 0.404 ± 0.016 | 0.345 ± 0.015 |
